The text below walks through data of PubChem BioAssay AID602292 (National Center for Advancing Translational Sciences (NCATS), 2012).

About 380 (29%) of roughly 1,300 compounds were called active. Roughly 37% stayed inconclusive and do not appear here. The list shows a part of the results. A number with no mark means an inactive call. The call rests on the fitted dose curve; in most records, active means well fitted inhibition curve with a large enough effect; inconclusive means small, poorly fitted or top-dose-only effect; inactive means flat fitted curve, though single readings scatter.
On the % scale 0 is the no-effect control and ±100 the full control effect; potency means the concentration at half of the fitted maximal effect.

Chain of Thyrotropin receptor (Homo sapiens) (P16473 whole entry, looked up): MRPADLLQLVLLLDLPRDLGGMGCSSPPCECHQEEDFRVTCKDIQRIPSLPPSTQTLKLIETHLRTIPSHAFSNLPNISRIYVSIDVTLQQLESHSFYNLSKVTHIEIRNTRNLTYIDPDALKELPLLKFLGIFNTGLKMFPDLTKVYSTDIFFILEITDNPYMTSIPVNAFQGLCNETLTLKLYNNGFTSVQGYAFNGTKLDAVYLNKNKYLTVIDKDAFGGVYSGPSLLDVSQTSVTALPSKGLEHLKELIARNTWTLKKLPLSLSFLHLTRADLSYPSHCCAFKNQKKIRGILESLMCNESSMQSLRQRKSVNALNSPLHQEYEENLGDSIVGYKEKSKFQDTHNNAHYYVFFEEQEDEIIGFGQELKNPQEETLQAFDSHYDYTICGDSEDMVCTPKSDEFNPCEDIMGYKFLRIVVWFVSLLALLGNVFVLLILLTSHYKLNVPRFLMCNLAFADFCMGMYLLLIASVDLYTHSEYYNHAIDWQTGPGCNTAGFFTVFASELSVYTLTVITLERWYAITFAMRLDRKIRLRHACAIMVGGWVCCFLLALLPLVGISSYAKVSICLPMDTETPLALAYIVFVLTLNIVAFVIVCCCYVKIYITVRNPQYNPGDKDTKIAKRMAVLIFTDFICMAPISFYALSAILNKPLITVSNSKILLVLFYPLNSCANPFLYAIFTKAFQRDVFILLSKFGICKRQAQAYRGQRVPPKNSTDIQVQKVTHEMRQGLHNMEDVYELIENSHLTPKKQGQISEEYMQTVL

The assay concerns the target Thyrotropin receptor (Homo sapiens) (UniProt P16473). The experiment in a line: qHTS for antagonists of the Thyroid Stimulation Hormone Receptor: Hit Validation in Primary Screen. Further: nearly all actives have a fitted effect of over 80% in size.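 On activity change, negative = inhibition: cells stimulated with TSH at EC80 of 4 nM during compound exposure; cAMP by competitive HTRF where cellular cAMP lowers the 665 nm FRET signal.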 The note with it: TSHR-expressing cells, cAMP antagonist mode; series mostly up to 58 µM; activity change, negative = inhibition: at the top concentration. An excerpt:
The thyroid-stimulating hormone receptor (TSHR) is a member of the 7 trans-membrane-spanning receptor (7TMR) family of cell surface receptors. TSHR-mediated hyperthyroidism is important in thyroid pathology. The development of small molecule antagonists of TSHR may lead to therapeutic approaches for TSHR-mediated hyperthyroidism caused by constitutively activating mutations or stimulating auto-antibodies associated with Graves' disease. Graves' disease is the leading cause of hyperthyroidism and is caused by autoantibodies that stimulate TSHR (TsAbs) causing thyroid growth and unregulated overproduction of thyroid hormones and existing treatments have liabilities (agranulocytosis). In addition, TSHRs are known to be expressed in multiple extrathyroidal tissues including bone, brain, kidney, testis, fat and cells of the immune system but the role of the TSHR in these tissues is not clear. Therefore, TSHR antagonists/inverse agonists could be used as probes of extrathyroidal TSHR function. Finally, TSHR inverse agonists, which are a subclass of antagonists that inhibit agonist-independent (or basal or constitutive) TSHR signaling, could be used to inhibit TSH-independent signaling in patients with recurrent or metastatic thyroid cancer who are receiving thyroid hormone to suppress TSH.
In collaboration between scientist from the NCGC and the NIDDK, a miniaturized HTRF high-throughput screen was developed. It's a cell based assay, where an anti cAMP antibody contains a fluorescent cryptate tag (excitation 337 nm; emission 620 nm) and the acceptor is cAMP-d2 (excitation 620 nm; emission 665 nm). When antibody and cAMP-d2 interact and are excited by a 337 nm light, a FRET occurs resulting in emission at 665 nm. The assay is competition between cAMP-d2 and cAMP (from the cell lysate). The homogeneous protocol allows for one step dispense after stimulation that is automation friendly. This is a hit validation assay using the primary screen format.
NIH Chemical Genomics Center [NCGC]
NIH Molecular Libraries Probe Centers Network [MLPCN]
Assay Provider: Marvin Gershengorn, NIDDK
1. 3ul of 200 TSHR freshly harvested cells/well are dispensed into a 1536 TC-treated white solid bottom plate.
2. Through pintool addition, 23nl of compounds and control in 100% DMSO are added to the plate.
3. Then 1ul of EC80 TSH (4nM final) is added to the plate.
4. Assay is incubated at 37 deg C for 2 hours.
5. 2ul of cAMP antibody diluted 1:20 in lysis buffer is added.
6. Immediately following, 2ul of d2 diluted 1:20 in HBSS is added seperately.
7. The assay is incubated for 30 minutes at ambient room temperature.
8. The result is obtained by using a ViewLux read-out with HTRF settings.
For the molecule `O=S(=O)(Nc1cccnc1)c1ccc(Br)c2ccccc12`, the Potency was 26.9 µM (active).

Take `COc1ccc(-c2nnc(NC(=O)c3ccc4c(c3)OCCO4)o2)cc1`: the “activity change, negative = inhibition” value is -4.12%.

`Cc1ccc(/C=C/C(=O)Nc2ccc(Oc3ccccc3)cc2)o1`: the Potency is 23.9 µM (active).

For `Cc1cc(NC(=O)c2cc(-c3ccco3)on2)nn1Cc1ccc(Cl)cc1`, the Potency was 30.1 µM (active).

As to `CSCc1cc(N2CCOCC2)nc(SCc2ccc(Cl)cc2Cl)n1`, the “activity change, negative = inhibition” value was -10.1%.

On to `CC(=O)OCCNc1cc(Sc2nc3ccccc3[nH]2)c2nonc2c1[N+](=O)[O-]`, for which the Potency was 26.9 µM (active).

For `Cc1ccc(OCc2cc(C(=O)NCC3COCCO3)no2)cc1C` (stereo not drawn), the “activity change, negative = inhibition” value was -1.01%.

`CC(=O)c1cccc(NC(=O)CCCSc2ccccc2)c1`: the “activity change, negative = inhibition” value was -8.01%.

In the case of `CCSc1ncc(Cl)c(C(=O)Nc2ccccc2OC)n1`, the “activity change, negative = inhibition” value was -2.3%.

`CCC(=O)OCCNc1cc(Sc2nc3ccccc3[nH]2)c2nonc2c1[N+](=O)[O-]`: the Potency is 23.9 µM (active).

On to `Cc1ccc(Cl)cc1NC(=O)c1cc2ccccc2cc1O`, for which the Potency is 3.79 µM (active).

Consider `O=C(Nc1ccc(N2CCN(C(=O)c3ccccc3)CC2)cc1)c1cc2ccccc2o1`, for which the Potency is 23.9 µM (active).

With `Cc1c(Cl)sn(-c2ccc(Cl)cc2)c1=O`, the Potency is 26.9 µM (active).

`O=C(Nc1nc2ccc(F)cc2s1)C1CCN(S(=O)(=O)c2cc([N+](=O)[O-])ccc2Cl)CC1`: the Potency is 19 µM (active).

In the case of `COc1ccc(NC(=O)/C(Cl)=C(/Cl)S(=O)Cc2ccccc2Cl)cn1` (stereo not drawn), the Potency is 21.3 µM (active).

In the case of `CCn1nnc2cc(C(=O)NCC(c3ccccc3OC)N(C)C)ccc21` (stereo not drawn), the “activity change, negative = inhibition” value is -6.48%.

For the molecule `CCOc1ccccc1-n1c(=S)sc2c(=O)n(-c3ccc(F)cc3)c(SCC(=O)O)nc21`, the “activity change, negative = inhibition” value is -3.34%.

With `COCCNc1cnn(-c2ccccc2)c(=O)c1Cl`, the “activity change, negative = inhibition” value is -16.4%.

For `Cc1cc(=O)[nH]c(SCC(=O)Nc2ccc(Br)cc2)c1C#N`, the Potency is 7.57 µM (active).

For `CCS(=O)(=O)c1ccc(C(=O)Nc2ccccc2)c(Cl)c1Cl`, the “activity change, negative = inhibition” value was -11.7%.

Take `COc1ccccc1C1CCN(c2cc(O)ccc2[N+](=O)[O-])CC1`: the Potency was 37.9 µM (active).

In the case of `COc1cc(/C=C(\C#N)c2nc3ccccc3s2)cc([N+](=O)[O-])c1O`, the Potency was 7.57 µM (active).

`Cc1nc2ccc(C(=O)Nc3ccc4nc[nH]c4c3)cc2[nH]1`: the “activity change, negative = inhibition” value was -9.02%.

Consider `CC1CCCC(NC(=O)CN2C(=O)COc3ccccc32)C1C` (stereo not drawn), for which the “activity change, negative = inhibition” value is -7.14%.

Take `CC(C)N(Cc1ccccc1)C(=O)COC(=O)c1cnc(Cl)c(Cl)c1`: the Potency is 23.9 µM (active).

As to `O=C(O)c1ccc(S(=O)(=O)/N=C2\C=C(Nc3ccccc3F)C(=O)c3ccccc32)cc1`, the Potency was 37.9 µM (active).

For `CCCCCc1c2c(cc(O)c1C(=O)O)OC(=O)c1c(cc(OC)cc1C(=O)CCCC)O2`, the Potency was 33.8 µM (active).

Regarding `Cn1c(=O)c([N+](=O)[O-])c(Cl)c2ccccc21`, the Potency was 30.1 µM (active).

For `O=C1/C(=C\c2cc([N+](=O)[O-])ccc2O)SC(=S)N1Cc1ccc(Cl)cc1`, the Potency was 2.69 µM (active).

With `O=C(COc1cccc2ccccc12)Nc1ccc(Cl)cc1C(=O)O`, the Potency was 4.78 µM (active).

Turning to `Clc1ccc2c(c1)-c1nnc(Br)n1-c1ccccc1S2`, the Potency was 26.9 µM (active).

Turning to `COc1ccc(-n2nnnc2SCC(=O)NC2CCCC2)cc1OC`, the “activity change, negative = inhibition” value is 0.403%.

`Nc1nnc(COc2ccc(Br)cc2Br)s1`: the “activity change, negative = inhibition” value is -5.73%.

As to `O=C(O)c1ccc(NC2=C/C(=N/S(=O)(=O)c3ccccc3)c3ccccc3C2=O)cc1`, the Potency is 21.3 µM (active).

With `O=C(COc1ccc(Cl)cc1)Nc1nc(-c2cccs2)cs1`, the Potency was 23.9 µM (active).

`COc1ccc(-n2nc(C(=O)NCC(=O)NCCCN3CCN(C)CC3)c3ccccc3c2=O)cc1`: the “activity change, negative = inhibition” value is -2.19%.

As for `NC(=O)c1ccc(CN2CCc3ccccc3C2)cc1`, the “activity change, negative = inhibition” value is 0.0288%.

As for `Cc1ccc(S(=O)(=O)N2CCOCC2)cc1N/N=C(\C#N)c1nc2ccccc2[nH]1`, the “activity change, negative = inhibition” value was -10.7%.

Take `CC[C@@H](C(=O)[C@@H](C)[C@@H](O)[C@H](C)CCc1ccc(C)c(O)c1C(=O)O)[C@H]1O[C@](CC)([C@H]2CC[C@](O)(CC)[C@H](C)O2)C[C@@H]1C`: the Potency is 4.78 µM (active).

Consider `COC(CNC(=O)c1ccc(Cn2c(=S)[nH]c3cc4c(cc3c2=O)OCO4)cc1)OC`, for which the “activity change, negative = inhibition” value was -5.19%.

For the molecule `CCN(C(=O)CN1C(=O)COc2ccc(S(=O)(=O)N3CCOCC3)cc21)c1ccc(OC)cc1`, the “activity change, negative = inhibition” value is -2.48%.

For the molecule `O=C1C=CC(=O)N1CCCCCCN1C(=O)C=CC1=O`, the Potency was 37.9 µM (active).

For the molecule `COc1ccccc1N1CCN(c2nc(C)nc3c2oc2ccccc23)CC1`, the Potency was 26.9 µM (active).

Consider `COc1ccc(CNC(=O)C(C)OC(=O)c2cccs2)cc1` (stereo not drawn), for which the “activity change, negative = inhibition” value is 0.0864%.

In the case of `COCC(=O)N1CCC(n2nccc2NC(=O)c2ccccc2OC)CC1`, the “activity change, negative = inhibition” value is -3.8%.

Turning to `Cc1sc2ncn(CC(=O)NCCCC(=O)NCc3ccc(F)cc3)c(=O)c2c1C`, the “activity change, negative = inhibition” value was -3%.

`CC1CCN(CCCNC(=O)CN2C(=O)CSc3ccc(S(=O)(=O)N4CCOCC4)cc32)CC1`: the “activity change, negative = inhibition” value was 0.173%.

In the case of `CC(C)(C)NC(=O)C(c1ccc(O)cc1)N(Cc1ccccc1)C(=O)CCC(=O)Nc1nccs1` (stereo not drawn), the “activity change, negative = inhibition” value is -6.86%.
